Sampled rows, rich in hits. Any-hit rate of the full collection: about 3.5%.
BJeLR lethal – MLPCN primary cell-based screen for lethality selective to Ras in HRASV12 cells; 300,000 compounds, 0.17% hits; inhibition, % (no concentration beside the values); AID 1554, 2009; BJeLR (HRASV12) viability, CellTiter-Glo ATP luminescence, 48 h; in the data active = inhibition above about 50%; inconclusive = no clear call, values can overlap the other calls
BoNT-A LC inh2 – BoNT/A light chain protease inhibitors, primary screen, biochemical, flow cytometry, MLPCN library; inhibition, % at 10 µM; 360,000 compounds, 0.17% hits; multiplex microsphere protease substrate cleavage; AID 588499, 2011; Botulinum neurotoxin type A light chain protease (Clostridium botulinum A str. ATCC 3502)
Anthrax LF inh2 – Bacillus anthracis LF protease inhibitors, primary screen, biochemical, multiplex microsphere, MLPCN library. 360,000 compounds, 0.12% hits. multiplex microsphere protease cleavage assay. Lethal factor (Bacillus anthracis), P15917. inhibition, % at 10 µM
Target sequence (P15917 whole entry, looked up): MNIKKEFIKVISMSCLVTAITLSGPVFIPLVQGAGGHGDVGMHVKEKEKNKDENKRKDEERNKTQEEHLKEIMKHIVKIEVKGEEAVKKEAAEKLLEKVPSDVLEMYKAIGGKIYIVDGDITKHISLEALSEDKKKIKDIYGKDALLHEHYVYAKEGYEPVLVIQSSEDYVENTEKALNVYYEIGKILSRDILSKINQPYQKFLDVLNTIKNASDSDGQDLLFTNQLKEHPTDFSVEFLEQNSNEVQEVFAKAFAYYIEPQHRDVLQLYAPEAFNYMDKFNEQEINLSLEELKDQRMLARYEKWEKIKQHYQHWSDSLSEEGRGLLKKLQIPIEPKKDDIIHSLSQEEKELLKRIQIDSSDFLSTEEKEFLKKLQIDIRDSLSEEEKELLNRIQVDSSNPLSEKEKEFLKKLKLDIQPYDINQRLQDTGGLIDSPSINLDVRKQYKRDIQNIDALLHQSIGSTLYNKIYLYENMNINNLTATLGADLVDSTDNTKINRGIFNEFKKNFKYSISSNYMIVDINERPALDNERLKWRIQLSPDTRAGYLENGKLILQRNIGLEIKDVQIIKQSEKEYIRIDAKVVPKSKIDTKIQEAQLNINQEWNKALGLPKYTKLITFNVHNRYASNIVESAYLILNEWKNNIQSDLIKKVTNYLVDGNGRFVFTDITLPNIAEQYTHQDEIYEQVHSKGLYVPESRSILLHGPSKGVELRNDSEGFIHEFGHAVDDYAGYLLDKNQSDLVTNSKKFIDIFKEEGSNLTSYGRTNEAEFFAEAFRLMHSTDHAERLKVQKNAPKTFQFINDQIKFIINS
BoNT-F LC inh – BoNT/F light chain protease inhibitors, primary screen, biochemical, flow cytometry, MLPCN library | 360,000 compounds, 0.22% hits | AID 588497, 2011 | Multiplex microsphere protease cleavage assay | Botulinum neurotoxin type F light chain protease (Clostridium botulinum) | inhibition, % at 10 µM; in the data active = inhibition above about 35%, passing the limit was not always enough; inconclusive = no clear call, values can overlap the other calls
Bead autofluor – compound fluorescence in toxin protease inhibitor counterscreen; 360,000 compounds, 3.1% hits; compound autofluorescence counterscreen, microsphere flow cytometry; active compounds read high; fluorescence intensity (concentration not given with the values); in the data active = fluorescence intensity above about 16000; inconclusive = no clear call, values can overlap the other calls
BoNT-A LC CP1 – BoNT/A light chain protease inhibitors, confirmation, biochemical, flow cytometry, cherry pick 1; inhibition, % at 10 µM; multiplex microsphere protease assay; shares compounds with BoNT-F LC inh; AID 602139, 2011; 720 compounds, 3% hits; in the data active = inhibition above about 32%
BoNT-F LC CP1 – BoNT/F light chain protease inhibitors, confirmation, biochemical, flow cytometry, cherry pick 1. AID 602140, 2011. inhibition, % at 10 µM. multiplex microsphere protease cleavage assay. 720 tested, under 10 active. shares compounds with BoNT-F LC inh; call rule not given here
Anthrax LF CP1 – Bacillus anthracis LF protease inhibitors, confirmation, biochemical, multiplex microsphere, cherry pick 1. multiplex microsphere protease cleavage assay. 720 tested, under 10 active. inhibition, % at 10 µM. shares compounds with BoNT-F LC inh; call rule not given here
Numbers stand for hits; . = inactive; ? = inconclusive; / = not tested or not shown. Rule as the data show it, unless noted: active = inhibition above about 30%; inconclusive = no clear call, values can overlap the other calls; inactive = below that.

SMILES	BJeLR lethal	BoNT-A LC inh2	Anthrax LF inh2	BoNT-F LC inh	Bead autofluor	BoNT-A LC CP1	BoNT-F LC CP1	Anthrax LF CP1
Cc1ccc(S(=O)(=O)N2CCN(CC(=O)Nc3ccccc3Cl)CC2)cc1	/	.	.	.	.	/	/	/
C=CCn1c(CCNC(=O)c2ccccc2F)nnc1SCC(=O)Nc1ccccc1F	.	.	.	.	.	/	/	/
COc1cc(NC(=O)CCn2c(=O)[nH]c3ccsc3c2=O)cc(OC)c1	.	.	.	41	.	.	.	.
CCCCNc1nnc(SCC(=O)c2c[nH]c3ccccc23)s1	.	54	.	.	.	.	.	.
NC(c1csc(Nc2ncccn2)n1)c1ccccc1Cl (configuration not stated)	/	.	.	.	.	/	/	/
COC(=O)C(CCSC)NC(=O)c1cc2c(n(-c3ccccc3)c1=O)CC(C)(C)CC2=O (configuration not stated)	.	.	.	.	.	/	/	/
CN(Cc1ccco1)C(=O)[C@H](Cc1ccccc1)NC(=O)CC[C@H]1O[C@@H](n2ccc(=O)[nH]c2=O)[C@H](O)[C@@H]1O	/	.	.	.	.	/	/	/
Clc1ccccc1-c1ncc2ccccn12	.	.	.	.	.	.	.	.
CCOC(=O)CC(=O)CSc1ncc(C(=O)OCC)c(N)n1	.	.	50	134	.	.	.	.
C/C=C/c1ccc(OCCCCN2C(=O)NC(C)(C)C2=O)c(OC)c1	.	.	.	.	.	/	/	/
CCCCn1c(NC(C)CC)nc2c1c(=O)[nH]c(=O)n2C (configuration not stated)	.	.	.	.	.	/	/	/
CS(=O)(=O)N1CCc2cc(C(=O)Nc3ccc(O)cc3)ccc21	.	.	.	56	.	.	.	.
Cc1cc(/C=N/Nc2nc(N)ncc2[N+](=O)[O-])c(C)n1-c1cccc(C(F)(F)F)c1	.	/	/	/	/	/	/	/
COc1ccc(-c2ncc3ccccn23)cc1OC	.	.	.	.	.	.	.	.
Cc1n[nH]c(C)c1CCNC(=O)C1CCC(=O)N(CCc2cccc(F)c2)C1 (configuration not stated)	.	.	.	35	?	.	.	.
Cc1nn2c(c1-c1ccccc1)NC1=C(C(=O)CCC1)C2c1ccccc1 (configuration not stated)	.	.	.	36	.	.	.	.
O=C(c1cccc(S(=O)(=O)N2CCOCC2)c1)N1CCCc2ccccc21	.	.	.	.	.	/	/	/
CC1C(=O)OC2C1CCC1(C)C3(C)C(=O)C=CC213 (configuration not stated)	/	.	.	.	.	/	/	/
Fc1cccc(/C=N/n2c(C3CCCCC3)n[nH]c2=S)c1	.	.	.	.	.	/	/	/
Cc1cc(C)c(NC(=O)C2CCN(S(C)(=O)=O)CC2)c(C)c1	/	.	.	.	.	/	/	/
O=C1c2cccc3c(N4CCCCC4)ccc(c23)C(=O)N1c1cccc(O)c1	.	.	.	.	.	/	/	/
Cc1ccc(C2(C)NC(=O)N(CC(=O)NCc3cccc(Cl)c3)C2=O)cc1 (configuration not stated)	.	.	.	.	.	/	/	/
O=C(COc1ccc(S(=O)(=O)NCc2ccccc2)cc1Cl)NCc1ccccn1	.	.	.	68	.	.	.	.
CC(C)(C)c1ccc(C(=O)c2c[nH]c(C(=O)NCCc3ccccn3)c2)cc1	.	.	.	.	.	/	/	/
Cc1ccc(S(=O)(=O)N(CC(=O)NCc2ccncc2)Cc2ccccc2F)cc1	.	.	.	35	.	.	.	.
SMILES	BJeLR lethal	BoNT-A LC inh2	Anthrax LF inh2	BoNT-F LC inh	Bead autofluor	BoNT-A LC CP1	BoNT-F LC CP1	Anthrax LF CP1
O=C(CSc1nncn1-c1ccccc1)c1c[nH]c2ccccc12	.	53	.	.	.	.	.	.
O=C(CN(Cc1cccs1)C(=O)CNS(=O)(=O)c1ccc(F)cc1)NCc1ccco1	.	.	.	.	.	/	/	/
CCN1CCN(c2ncnc3c2nnn3Cc2ccccc2)CC1	.	.	.	.	.	/	/	/
COc1ccc(-c2cc(C(=O)Nc3ccc(F)cc3F)no2)cc1	.	.	32	.	.	.	.	.
Oc1ccccc1-c1nnc(-c2ccc(C(F)(F)F)cc2)o1	.	.	.	35	.	.	.	.
Cc1nnc(SCC(=O)Nc2sccc2C(N)=O)n1Cc1ccccc1	.	?	.	36	.	.	.	.
COc1ccc(CNC(=O)CSc2nnc(NC(=O)C3CC3)s2)cc1	.	.	.	35	.	.	.	.
COCCN(Cc1ccc(OC)cc1)c1c(C)nc2ccc(C(=O)Nc3ccc(NC(C)=O)cc3)cn12	/	.	.	.	.	/	/	/
C=CCSc1nc(-c2ccc3c(c2)OCO3)cc(C(F)(F)F)c1C#N	.	31	.	.	.	.	.	.
C[C@H](NC(=O)c1ccco1)C(=O)NNC(=O)COc1cccc(C(F)(F)F)c1	/	.	.	.	.	/	/	/
CC(C)Cn1c(N)c(C(=O)COC(=O)c2cc(C(F)(F)F)nc3c(C(F)(F)F)cccc23)c(=O)n(C)c1=O	.	/	/	/	/	/	/	/
CN1CCN(c2nc(C(N)=O)cc(-c3ccccc3)n2)CC1	.	.	.	36	.	.	.	.
COCOCCn1cc(CN2CCS(=O)(=O)N(Cc3ccc(-c4ccc(Cl)c(Cl)c4)cc3)C(C)C2=O)nn1 (configuration not stated)	/	.	.	.	.	/	/	/
O=C1OC(Cc2ccccc2)(c2ccccc2)c2ccccc21 (configuration not stated)	/	.	.	.	.	/	/	/
Cc1ccc(S(=O)(=O)N2[C@@H](c3cccc(Cl)c3)C(C(=O)OC(C)(C)C)=CC[C@H]2c2ccc(C(C)C)cc2)cc1	/	.	.	.	.	/	/	/
COCCN(C(=O)c1ccccc1)c1nnc(-c2cccnc2)s1	.	.	.	36	.	.	.	.
C[C@@H]1CN([C@@H](C)CO)C(=O)c2cc(Br)cnc2O[C@H]1CN(C)C(=O)NC1CCCC1	/	.	.	.	.	/	/	/
O=C(Nc1ccc(Cl)cc1)C1Cc2c(-c3ccccc3)ccnc2O1 (configuration not stated)	/	.	.	.	.	/	/	/
CC(C)n1c(NCc2cc(Cl)ccc2O)nc2ccccc21	.	.	.	.	.	/	/	/
Cc1nc2c(=O)n(C)c(=O)n(C)c2nc1Cl	.	.	.	.	.	/	/	/
Cc1cc(C)nc(SCc2ccc(Cl)cc2)n1	.	.	32	.	.	.	.	.
CCCN(C)C[C@H]1OCc2cnnn2CCCC(=O)N([C@H](C)CO)C[C@@H]1C	/	.	.	.	.	/	/	/
CCCCC(=O)N(C)c1c(CC)nc2c(OCc3cccc(Cl)c3)cccn12	/	.	.	.	.	/	/	/
C[C@@H]1CN([C@H](C)CO)C(=O)CCCn2cc(nn2)CO[C@H]1CN(C)S(=O)(=O)c1cccc(C#N)c1	/	.	.	.	.	/	/	/
Cc1ccc(C(O)c2ncc(-c3ccccc3C(F)(F)F)[nH]2)cc1F (configuration not stated)	/	.	.	.	.	/	/	/
CC(=O)c1sc2nc(-c3cccs3)ccc2c1N	.	34	.	.	.	.	.	.
Clc1ccc(-c2ncc3ccccn23)cc1	.	51	.	.	.	.	.	.
CCCNC(=O)C1(C)CCN(C(=O)c2ccc3snnc3c2)C1 (configuration not stated)	/	.	.	.	.	/	/	/
COC(=O)C1CCN(C(=O)CN(C)Cc2ccc(C(C)(C)C)cc2)CC1	.	.	.	36	.	.	.	.

Screening results (PubChem BioAssay)
